Assay results published in PubChem BioAssay (Tox21).
Inconclusive results are not listed. Activity calls are given as the source filed them. Unless noted, the call rests on the fitted dose curve; in most records, active means well fitted curve in the direction sought with a large enough effect in the repeat runs; inconclusive means weak or mixed curves; inactive means no such curve, though single readings can be large; an effect the other way counts as inactive or inconclusive.

Experiments:
[1] = qHTS assay to identify small molecule antagonists of the estrogen receptor alpha (ER-alpha) signaling pathway using the BG1 cell line in the presence of 0.1 nM 17-beta-estradiol - cell viability counter screen (AID 1259241); further: nearly all actives have a fitted effect of over 40% in size
How it was run: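 Viability in VM7Luc4E2 cells after 22 hr compound exposure under 0.1 nM 17beta-estradiol stimulation, by CellTiter-Fluor.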

[2] = qHTS assay to identify small molecule antagonists of the androgen receptor (AR) signaling pathway using the MDA cell line in the presence of 0.5 nM R1881 - cell viability counter screen (AID 1259242); further: nearly all actives have a fitted effect of over 45% in size
How it was run: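 Human breast carcinoma MDA-kb2 cells, cultured without CO2, receive compounds alongside 0.5 nM (final) R1881 agonist. After 16 hr at 37C, viability is taken as live-cell protease signal.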

[3] = target: Estrogen receptor (Homo sapiens) (UniProt P03372); assay: qHTS assay to identify small molecule antagonists of the estrogen receptor alpha (ER-alpha) signaling pathway using the BG1 cell line in the presence of 0.1 nM 17-beta-estradiol (AID 1259244); further: nearly all actives have a fitted effect of over 50% in size
How it was run: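 Seeding of stripped-serum-adapted VM7Luc4E2 cells, 24 h attachment, compound transfer, then 0.1 nM final 17beta-estradiol; after 22 h incubation, ONE-Glo reagent and luminescence reading.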

[4] = qHTS assay to identify small molecule HDAC inhibitors (AID 1259364);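 further: wild-type HCT-116 cells with endogenous class I/II HDAC activity; top concentration of the series differs between compounds; nearly all actives have a fitted effect of over 45% in size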
How it was run: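 After a 2 hr compound incubation (37C, 5% CO2), HCT-116 cells seeded at 1,500/well the day before received HDAC-Glo reagent; signal read as luminescence after 30 min at room temperature.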

[5] = qHTS assay to identify small molecule HDAC inhibitors - cell viability counter screen (AID 1259365); further: series mostly up to about 92 µM; nearly all actives have a fitted effect of over 50% in size
How it was run: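 Cytotoxicity was gauged in wild-type HCT-116 cells after a brief 2hr treatment with DMSO-dissolved compounds at 37C and 5% CO2, using CellTiter-Glo luminescence developed for 30min at room temperature.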

[6] = qHTS assay to identify small molecule agonists of the sonic hedgehog signaling (Shh) pathway - cell viability counter screen (AID 1259366); further: nearly all actives have a fitted effect of over 50% in size
How it was run: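 Stable Gli1-Luc NIH/3T3 clone, 2,000 cells/well. Compound exposure 24hr at 37C. Read-out: CellTiter-Fluor fluorescence.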

[7] = qHTS assay to identify small molecule antagonists of the sonic hedgehog signaling (Shh) pathway - cell viability counter screen (AID 1259367); further: nearly all actives have a fitted effect of over 55% in size
How it was run: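 Viability was read by CellTiter-Fluor fluorescence in the same wells, reagent added 23 hr into compound treatment and incubated 1 hr at 37C. The 3T3 Gli1-Luc reporter cells (2,000/well) received conditioned medium after compound and ran 24 hr.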

[8] = qHTS assay to identify small molecule agonists of the sonic hedgehog signaling (Shh) pathway (AID 1259368; calls by dose curve;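 further: NIH/3T3-derived 3T3Gli1-Luc cells carrying a stable Gli1-driven firefly luciferase reporter; series mostly up to about 92 µM; nearly all actives have a fitted effect of over 15% in size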)
How it was run: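 Stable NIH/3T3 Gli1-Luc reporter clone; 24 hr cpd exposure after a 4 hr settling period; luminescence endpoint.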

[9] = qHTS assay to identify small molecule phospholipidosis (PLD) inducers (AID 1259344; active means well fitted curve in the direction sought with a large enough effect; an effect the other way counts as inactive or inconclusive)
How it was run: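 Phospholipid accumulation was scored by imaging: fixed, Hoechst-counterstained HepG2 cells stained with LipidTOX Red after 24 h compound exposure at 37 C. Read-outs were pit count and pit intensity per well or per cell, with amiodarone and DMSO controls.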
On the % scale 0 is the no-effect control and ±100 the full control effect.

Chain of Estrogen receptor (Homo sapiens) (P03372 whole entry, looked up): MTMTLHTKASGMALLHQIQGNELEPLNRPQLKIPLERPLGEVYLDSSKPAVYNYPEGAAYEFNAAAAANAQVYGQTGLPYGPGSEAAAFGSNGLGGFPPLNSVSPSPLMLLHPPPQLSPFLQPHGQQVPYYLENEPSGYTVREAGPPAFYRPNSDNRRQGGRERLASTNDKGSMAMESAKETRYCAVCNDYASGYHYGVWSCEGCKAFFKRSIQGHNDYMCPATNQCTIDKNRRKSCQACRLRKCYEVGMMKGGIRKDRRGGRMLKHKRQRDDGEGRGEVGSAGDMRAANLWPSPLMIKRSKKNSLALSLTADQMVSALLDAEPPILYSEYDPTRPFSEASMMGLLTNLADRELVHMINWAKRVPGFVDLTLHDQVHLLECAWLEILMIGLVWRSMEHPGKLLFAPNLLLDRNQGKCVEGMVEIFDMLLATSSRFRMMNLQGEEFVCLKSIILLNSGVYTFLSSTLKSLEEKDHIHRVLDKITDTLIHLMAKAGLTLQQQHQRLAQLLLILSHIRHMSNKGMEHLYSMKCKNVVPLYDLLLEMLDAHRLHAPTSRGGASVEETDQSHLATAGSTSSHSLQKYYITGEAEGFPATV

N#Cc1ccc(C2CCCc3cncn32)cc1 (configuration not stated)
inactive: outcome [1] | Potency [2] | outcome [3] | Potency [4] | outcome [5] | Potency [6] | Potency [7] | outcome [8]

CCOC(C)(C)C
inactive: outcome [1] | Potency [2] | outcome [3] | Potency [4] | outcome [5] | Potency [6] | Potency [7] | outcome [8]

COC(=O)NN
inactive: outcome [1] | Potency [2] | outcome [3] | Potency [4] | outcome [5] | Potency [6] | Potency [7] | outcome [8]

NC(=O)c1ccc(N)cc1
inactive: outcome [1] | Potency [2] | outcome [3] | Potency [4] | outcome [5] | Potency [6] | Potency [7] | outcome [8]

CCC(=O)OC(C)c1ccccc1 (configuration not stated)
inactive: outcome [1] | Potency [2] | outcome [3] | Potency [4] | outcome [5] | Potency [6] | Potency [7] | outcome [8]

O=C1OC(=O)C2CCCCC12 (configuration not stated)
inactive: outcome [1] | Potency [2] | outcome [3] | Potency [4] | outcome [5] | Potency [6] | Potency [7] | outcome [8]

COc1c(N2C[C@@H]3CCCN[C@@H]3C2)c(F)cc2c(=O)c(C(=O)O)cn(C3CC3)c12
inactive: outcome [1] | Potency [2] | outcome [3] | Potency [9] | outcome [5] | Potency [6] | Potency [7] | outcome [8]

CCOC(=O)c1ccc(C)cc1
inactive: outcome [1] | Potency [2] | outcome [3] | Potency [4] | outcome [5] | Potency [6] | Potency [7] | outcome [8]

CC(C)(C)c1nnc(NS(=O)(=O)c2ccccc2)s1
inactive: outcome [1] | Potency [2] | outcome [3] | Potency [9] | outcome [5] | Potency [7] | outcome [8]

N=C(N)c1ccc2cc(OC(=O)c3ccc(N=C(N)N)cc3)ccc2c1
inactive: outcome [1] | Potency [2] | outcome [3] | Potency [9] | outcome [5] | Potency [6] | Potency [7] | outcome [8]

CCO[Si](CCC1CCC2OC2C1)(OCC)OCC (configuration not stated)
inactive: outcome [1] | Potency [2] | outcome [3] | Potency [4] | outcome [5] | Potency [6] | Potency [7] | outcome [8]

COc1ccc2c(c1)CCCC2=O
inactive: outcome [1] | Potency [2] | outcome [3] | Potency [4] | outcome [5] | Potency [6] | Potency [7] | outcome [8]

Cc1sccc1Br
inactive: outcome [1] | Potency [2] | outcome [3] | Potency [4] | outcome [5] | Potency [6] | Potency [7] | outcome [8]

CN1C(=O)N(C)C(O)C1O (configuration not stated)
inactive: outcome [1] | Potency [2] | outcome [3] | Potency [4] | outcome [5] | Potency [6] | Potency [7] | outcome [8]

O=C1CCCN1C1CCCCC1
inactive: outcome [1] | Potency [2] | outcome [3] | Potency [4] | outcome [5] | Potency [6] | Potency [7] | outcome [8]

CCCCCSCCCCC
inactive: outcome [1] | Potency [2] | outcome [3] | Potency [4] | outcome [5] | Potency [6] | Potency [7] | outcome [8]

COCCCOCCCOC
inactive: outcome [1] | Potency [2] | outcome [3] | Potency [4] | outcome [5] | Potency [6] | Potency [7] | outcome [8]

O=[N+]([O-])c1ccc(F)cc1F
inactive: outcome [1] | Potency [2] | outcome [3] | Potency [4] | outcome [5] | Potency [6] | Potency [7] | outcome [8]

CCOC(=O)CCC(C)=O
inactive: outcome [1] | Potency [2] | outcome [3] | Potency [4] | outcome [5] | Potency [6] | Potency [7] | outcome [8]

CC(C)(O)C#CC(C)(C)O
inactive: outcome [1] | Potency [2] | outcome [3] | Potency [4] | outcome [5] | Potency [6] | Potency [7] | outcome [8]

NCCCNCCSP(=O)(O)O
inactive: activity change, negative = cytotoxicity [1] -0.971% [at 8.39 µM] | viability change, negative = cytotoxic [2] 0.214% [at 8.39 µM] | activity change, negative = inhibition [3] 3.05% [at 8.39 µM] | Potency [9] | activity change, negative = cytotoxicity [5] 0.673% [at 8.39 µM] | viability change, negative = cytotoxic [6] -2.35% [at 8.39 µM] | viability change, negative = cytotoxic [7] 5.98% [at 8.39 µM] | activity change [8] -0.244% [at 8.39 µM]

CCCCC(CC)COC(=O)c1ccccc1O (configuration not stated)
inactive: outcome [1] | Potency [2] | outcome [3] | Potency [9] | outcome [5] | Potency [6] | Potency [7] | outcome [8]

CN1CCC(=C2c3ccccc3CC(=O)c3sccc32)CC1
inactive: outcome [1] | Potency [2] | outcome [3] | Potency [4] | outcome [5] | Potency [6] | Potency [7] | outcome [8]

CC/C=C\CCOC(C)=O
inactive: outcome [1] | Potency [2] | outcome [3] | Potency [4] | outcome [5] | Potency [6] | Potency [7] | outcome [8]

C=C1CC[C@H]2C[C@@H]1C2(C)C
inactive: outcome [1] | Potency [2] | outcome [3] | Potency [4] | outcome [5] | Potency [6] | Potency [7] | outcome [8]

CN1CCCC1
inactive: outcome [1] | Potency [2] | outcome [3] | Potency [4] | outcome [5] | Potency [6] | Potency [7] | outcome [8]

CC(C)NCCCC1(C(N)=O)c2ccccc2-c2ccccc21
inactive: outcome [1] | Potency [2] | outcome [3] | Potency [4] | outcome [5] | Potency [6] | Potency [7] | outcome [8]

CCCC(=O)O[C@]1(C(=O)CO)CC[C@H]2[C@@H]3CCC4=CC(=O)CC[C@]4(C)[C@H]3[C@@H](O)C[C@@]21C
inactive: outcome [1] | Potency [2] | Potency [9] | Potency [4] | outcome [5] | Potency [7] | outcome [8]
